“And” between values parts separate entries of the source, which are not always exact repeats. Identical values can stand only once. A structure can be active in one record and inactive in another. The source made the active and inactive calls. The calls were made as follows: active = hit-call score of the fitted dose curve at least 0.9, where 1 is the maximum; inactive = score below 0.9.

The AC50 is the concentration giving half of the maximal activity seen.

Read-out in this assay: Pselectin, SELP (gene 6403)
Kind of assay: BSK_4H_Pselectin: BioMAP Diversity Plus: 4H Assay for Pselectin Biomarker Activity (AID 2283026). The conditions noted are these: primary human endothelial cells (HUVEC); actives raise or lower the signal. The protocol: BSK_4H is a cell-based, multiplexed-readout assay that uses umbilical vein endothelium, a human vascular primary cell, with measurements taken at 24 hours after chemical dosing in a 96-well plate.BSK_4H_Pselectin is an assay component measured in the BSK_4H assay. It measures P-Selectin antibody related to regulation of gene expression using ELISA technology.Data from the assay component BSK_4H_Pselectin was analyzed into 1 assay endpoint. This assay endpoint, BSK_4H_Pselectin, was analyzed with bidirectional fitting relative to DMSO as the negative control and baseline of activity. Using a type of binding reporter, gain or loss-of-signal activity can be used to understand changes in the signaling as they relate to the gene SELP. Furthermore, this assay endpoint can be referred to as a primary readout, because this assay has produced multiple assay endpoints where this one serves a signaling function. To generalize the intended target to other relatable targets, this assay endpoint is annotated to the cell adhesion molecules intended target family, where the subfamily is selectins.
The levels of cell surface (or secreted, indicated by the prefix "s") biomarker endpoints were measured by ELISA. Overt cytotoxicity to cells in confluent adherent cultures (all systems other than the BT system) was assessed by measuring total protein levels using sulforhodamine B (SRB) staining in parallel cultures at the time of biomarker measurements, indicated as SRB endpoints. For proliferation assays for adherent cell types, individual cell types are cultured at sub-confluence and relative cell numbers quantified by SRB staining at time points optimized for each system (48 h: 3C and CASM3C systems; 72 h: BT and HDF3CGF systems; 96 h: SAg system). SRB was performed by staining cells with 0.1% SRB after fixation with 10% TCA and reading wells at 560 nm.Viability and proliferation of PBMC (T cells) was quantified by Alamar Blue reduction for the SAg and BT systems. For PBMC viability (referred to as PBMC Cytotoxicity within the assay endpoint names), cells were plated (75,000/well in a 96-well plate) and then chemical samples added for 1 h before addition of activators, SEB and TSST-1 (20 ng/mL final concentration each). Cells were incubated for 90 h. Then, Alamar Blue (20 uL/well) (Invitrogen, Cat DAL1100) was added for 6 h, and the plates were read with a fluorescence microplate reader at 546/580 nm (excitation/emission). For PBMC proliferation, cells were plated and activated as above but incubated for only 16 h prior to addition of Alamar Blue. Plates were read after 6 h.
In the case of `CC1COC(Cn2cncn2)(c2ccc(Oc3ccc(Cl)cc3)cc2Cl)O1` (stereo not given), the AC50 is 24.7 µM (active).

For `CC(C)Oc1cc(-n2nc(C(C)(C)C)oc2=O)c(Cl)cc1Cl`, the AC50 was 29.3 µM (active).

`C#CCOS(=O)OC1CCCCC1Oc1ccc(C(C)(C)C)cc1` (stereo not given): the half-maximal activity concentration (AC50) is 3.97 µM (active).

As to `CCON=C(CC)C1=C(O)CC(c2c(C)cc(C)cc2C)CC1=O` (stereo not given), the result was inactive.

In the case of `COP(N)(=O)SC` (stereo not given), the result was inactive.

For `N#CC(CCc1ccc(Cl)cc1)(Cn1cncn1)c1ccccc1` (stereo not given), the result was inactive.

Take `Cc1ccc(-c2c(Cl)nc(C#N)n2S(=O)(=O)N(C)C)cc1`: the half-maximal activity concentration (AC50) was 17.7 µM (active).

On to `COP(=S)(OC)Oc1nc(Cl)c(Cl)cc1Cl`, for which the AC50 was 20 µM (active).

As to `CN(C)C(=S)SSC(=S)N(C)C`, the AC50 was 14 µM (active).

In the case of `CC(C)C1(C)N=C(c2nc3ccccc3cc2C(=O)O)NC1=O` (stereo not given), the result was inactive.

With `COc1nc(C)nc(NC(=O)NS(=O)(=O)c2ccccc2CCC(F)(F)F)n1`, the result was inactive.

`CCNc1nc(Cl)nc(NCC)n1`: the result was inactive.

Regarding `CO/C=C(/C(=O)OC)c1ccccc1Oc1cc(Oc2ccccc2C#N)ncn1`, the AC50 is 31.7 µM (active) and 21.1 µM (active); the outcome was inactive.

Take `CCCCOC(=O)c1ccccc1C(=O)OCCCC`: the outcome was inactive.

As for `CNC(=S)S`, the result was inactive.

For the molecule `COc1ccc(C(c2ccc(OC)cc2)C(Cl)(Cl)Cl)cc1`, the AC50 was 33.4 µM (active).

For the molecule `COC(=O)C(C)Oc1ccc(Oc2ccc(Cl)cc2Cl)cc1` (stereo not given), the result was inactive.

Take `COc1nc(NC(C)C)nc(NC(C)C)n1`: the result was inactive.

Turning to `C=CCC1=C(C)[C@@H](OC(=O)[C@@H]2[C@@H](C=C(C)C)C2(C)C)CC1=O`, the AC50 was 31.6 µM (active).

Consider `CCNc1nc(Cl)nc(NC(C)C)n1`, for which the outcome was inactive.

For `CC1=C(C(=O)Nc2ccccc2)SCCO1`, the result was inactive.

Turning to `COC(=O)c1ccccc1C(=O)OC`, the result was inactive.

`CCCCC(CC)COC(=O)c1ccccc1C(=O)OCC(CC)CCCC` (stereo not given): the AC50 is 15.6 µM (active).

On to `N#Cc1cc(Br)c(O)c(Br)c1`, for which the concentration at half-maximal activity (AC50) is 16.5 µM (active).

Regarding `O=C(O)c1nc(Cl)ccc1Cl`, the outcome was inactive.

On to `COC(=O)N(OC)c1ccccc1COc1ccn(-c2ccc(Cl)cc2)n1`, for which the AC50 is 20 µM (active).

On to `CCCC1COC(Cn2cncn2)(c2ccc(Cl)cc2Cl)O1` (stereo not given), for which the outcome was inactive.

Consider `C=CC1(C)OC(=O)N(c2cc(Cl)cc(Cl)c2)C1=O` (stereo not given), for which the outcome was inactive.

Turning to `O=C(Nc1ccccc1)Nc1ccnc(Cl)c1`, the result was inactive.

Take `CS/C(C)=N/OC(=O)N(C)SN(C)C(=O)O/N=C(\C)SC`: the AC50 was 19.9 µM (active).

On to `CCOc1cc(Oc2ccc(C(F)(F)F)cc2Cl)ccc1[N+](=O)[O-]`, for which the outcome was inactive.

Take `CCOC(=O)CC(SP(=S)(OC)OC)C(=O)OCC` (stereo not given): the result was inactive.

Consider `N#Cc1nn(-c2c(Cl)cc(C(F)(F)F)cc2Cl)c(N)c1S(=O)C(F)(F)F` (stereo not given), for which the AC50 was 20 µM (active).

For the molecule `CC(C)(C)c1ccc(CSc2cnn(C(C)(C)C)c(=O)c2Cl)cc1`, the AC50 was 11.1 µM (active).

Regarding `CC(Oc1ccc(Cl)cc1Cl)C(=O)O` (stereo not given), the result was inactive.

As to `Cc1c(F)c(F)c(COC(=O)C2C(/C=C(\Cl)C(F)(F)F)C2(C)C)c(F)c1F` (stereo not given), the outcome was inactive.

For the molecule `CCCCNC(=O)n1c(NC(=O)OC)nc2ccccc21`, the result was inactive.

Regarding `COc1nc(C)nc(NC(=O)NS(=O)(=O)c2ccccc2Cl)n1`, the result was inactive.

In the case of `CCc1nn(C)c(C(=O)NCc2ccc(C(C)(C)C)cc2)c1Cl`, the concentration at half-maximal activity (AC50) is 26.9 µM (active).

Source of the values: PubChem BioAssay (EPA / NIEHS).
